HepG2 viability: counter-screen for TGF-b inhibitors: cytotoxicity in HepG2 cells; Potency, µM (highest dose often 46.1 µM), for inactives: at the highest dose activity change, negative = cytotoxicity, most hits filed as cytotoxic; hit rate 0.76% among 410,000; HepG2 CAGA-GFP viability, ATP luminescence, 18 h
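HepG2 CAGA-GFP cells (1000/well, DMEM with 1% FBS) received compound, then TGF-beta at 500 pg/mL final, and were incubated 18 hours at 37 degrees C. Viability was read by CellTiter-Glo luminescence. Media-only wells were set as complete cell-killing and DMSO as no toxicity.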
HT1080 IDH1KD tx: HT-1080 IDH1 knockdown cell toxicity (counter line); hit rate 2% among 360,000; HT-1080 IDH1 knockdown viability, ATP luminescence, 48 h; Potency, µM (titrated, usually from 46.1 µM), without a hit: at the highest dose activity, negative = toxicity, usual class: cytotoxic;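 further: 0% = DMSO wells and -100% = cell-free medium wells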
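Using the IDH1-knockdown HT-1080 line run in the same batch and compound series as the NT line, viability after 48 h at 37 °C was determined by CellTiter-Glo luminescence and expressed as % activity.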
TDP1 cell noCPT: qHTS for Inhibitors of human tyrosyl-DNA phosphodiesterase 1 (TDP1): qHTS in cells in absence of CPT; DT40 Tdp1-/- hTDP1 cells, no CPT, ATP luminescence, 48 h; Potency, µM (titrated, usually from 46.2 µM), inactives show at the top dose activity change, negative = growth inhibition, usual class: inhibitors; hit rate 15% among 420,000; AID 686978, 2013; further: on the % scale 0 is the no-effect control and ±100 the full control effect; nearly all actives have a fitted effect of over 55% in size
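Luminescent ATP content (CellTiter-Glo) served as the growth readout. Knockout chicken DT40 cells expressing human TDP1 were exposed to compounds without camptothecin for a minimum 48 hr at 37 °C.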
HT1080-NT tox: kills 2HG-producing HT-1080-NT fibrosarcoma cells; HT-1080-NT fibrosarcoma viability, CellTiter-Glo ATP luminescence, 48 h; hit rate 1.6% among 360,000; Potency, µM (highest dose often 46.1 µM), without a hit: at the top dose activity, negative = less viability, actives largely listed as cytotoxic;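 further: NT is the 2HG producing partner of a matched IDH1 knockdown line; 0% = DMSO-treated cells and -100% = media-only wells without cells; nearly all actives have a fitted effect of over 55% in size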
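A 48-hour cytotoxicity screen used HT-1080-NT cells plated 2 hours before compound delivery. ATP-based CellTiter-Glo luminescence measured viability, normalized to DMSO and no-cell controls.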
DT40 TDP1 CPT: DT40-hTDP1 cell growth loss with CPT | chicken DT40 Tdp1-/-;hTDP1 cells + 20 nM CPT, ATP luminescence, 48 h | Potency, µM (top dose mostly 46.2 µM), inactives show at the highest dose activity change, negative = growth inhibition, usual class: inhibitors | hit rate 12% among 420,000 | AID 686979; further: on the % scale 0 is the no-effect control and ±100 the full control effect; nearly all actives have a fitted effect of over 55% in size
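Cell growth measured by CellTiter-Glo luminescence after a minimum 48 h, 37 C compound exposure with 20 nM CPT in Tdp1-knockout DT40 cells stably expressing hTDP1, seeded 400/well; qHTS titration format.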
TGFb SMAD3 inh: blocks TGF-b signaling; HepG2 CAGA-GFP TGF-b/SMAD3 reporter, GFP fluorescence, 18 h; TGF-beta stimulated, 500 pg/mL final; Potency, µM (series often up to 46.1 µM), without a hit: top-dose activity, negative = inhibition, most hits filed as inhibitors; hit rate 1.2% among 410,000; AID 588855; further: on the % scale 0 is the no-effect control and ±100 the full control effect; nearly all actives have a fitted effect of over 65% in size
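HEPG2 CAGA-GFP reporter cells (1000/well, DMEM with 1% FBS) received compounds, then recombinant TGF-beta at 500 pg/mL final for 18 hours at 37 degrees C. Per-cell GFP summed per well was normalised to unstimulated and stimulated DMSO controls before curve fitting.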
* = called active by the depositor; ? = inconclusive; · = no result given; ! = repeats disagree. Rows were chosen to be rich in hits. Some 17% of all compounds tested hit in one or more screens of this group. The call rests on the fitted dose curve; in most records, active means well fitted curve in the direction sought with a large enough effect; inconclusive means small, poorly fitted or top-dose-only effect, or another doubt; inactive means no such curve, though single readings can be large; an effect the other way counts as inactive or inconclusive. Potency means the concentration at half of the fitted maximal effect.

SMILES	HepG2 viability	HT1080 IDH1KD tx	TDP1 cell noCPT	HT1080-NT tox	DT40 TDP1 CPT	TGFb SMAD3 inh
COc1ccc(C(C(=O)NC2CCCCC2)N(C(=O)CCl)c2ccc(OC)cc2)cc1 (centres undefined)	-23%	1.2µM*	1.5µM*	1.6µM*	1.8µM*	?
Cc1cccc(Nc2nnc(SCC(=O)Nc3cccc(S(=O)(=O)N4CCCCC4)c3)s2)c1	9%	-23%	23µM*	-15%	23µM*	?
CCC(CC)CN1C(Nc2ccccc2)=NC[C@@H]1CC(C)C	-7%	2%	?	-13%	?	-13%
CCN(CC(=O)Nc1c(C(=O)OC)[nH]c2ccc(Cl)cc12)c1ccc2c(c1)OCO2	-1%	-18%	26µM*	-21%	?	?
O=C(COC(=O)c1ccc(O)cc1O)c1ccc(Cl)cc1	-18%	-3%	-17%	-12%	-20%	?
O=C(Cc1c(Cl)cccc1Cl)Nc1cccc(S(=O)(=O)N2CCOCC2)c1	3%	15%	-25%	10%	3%	-10%
CS(=O)(=O)N1CCN(C(=O)c2cc(-c3cccnc3)nc3ccc(Cl)cc23)CC1	3%	0%	?	-3%	0%	13%
COc1ccc(C(=O)Cn2c(C(C)=O)nc3ccccc32)cc1	7%	?	7.3µM*	-10%	15µM*	?
CC1=CCC2C(=O)N(c3ccc(N4CCOCC4)cc3)C(=O)C2C1 (centres undefined)	-15%	14%	-18%	4%	-3%	3%
C/C=C(/C)C(=O)O[C@@H]1Cc2c(ccc3ccc(=O)oc23)OC1(C)C	15%	11%	?	13%	?	7%
COC(=O)c1c(N)sc(Cc2ccccc2)c1C	0%	-2%	25%	-2%	-11%	-2%
Cc1cccc2sc(NNC(=O)c3cc(-c4cccs4)nc4ccccc34)nc12	-41%	21µM*	4.1µM*	?	4.1µM*	?
CCOC(=O)N1CCN(C(=O)CSc2nc3c(cnn3-c3ccccc3)c(=O)[nH]2)CC1	-1%	1%	23µM*	-6%	?	-2%
CC(=O)c1c(C)oc2ccc(N(C(C)=O)S(=O)(=O)c3cccc([N+](=O)[O-])c3)cc12	-10%	5%	?	0%	21µM*	-4%
CSCCC(C(=O)Nc1c(C)cccc1C)N1CCN(c2ccc(C(F)(F)F)cn2)CC1 (centres undefined)	3%	8%	-26%	0%	-4%	0%
Cc1ccc(S(=O)(=O)NCC(=O)N2CCN(c3ccc(F)cc3)CC2)cc1	-14%	1%	-8%	9%	-4%	?
Cc1cccc(C)c1-n1nnnc1C(c1cc2ccccc2o1)N1CCN(C/C=C/c2ccccc2)CC1 (centres undefined)	-30%	?	23µM*	?	18µM*	?
COC(=O)c1ccc(C2Nc3c(C)cccc3-c3cc(C)nn32)cc1 (centres undefined)	-6%	·	16µM*	·	?	?
C[C@H]1CN=C(N(C)C)N1CC1CCCC1	4%	-3%	-19%	-1%	-7%	16%
Cc1ccc(S(=O)(=O)CCC(=O)N2CCN(c3ccccc3O)CC2)cc1	-14%	2%	3%	-6%	-15%	-19%
COc1ccccc1Cn1c(=S)[nH]c2ccc(F)cc2c1=O	-6%	4%	-17%	0%	-13%	0%
O=C(COc1cccc(NC(=O)c2ccco2)c1)c1ccc(F)cc1	12%	-9%	21µM*	-8%	?	-5%
COC(=O)c1ccc(S(=O)(=O)NCCSc2nnc3c4ccccc4n(C)c3n2)cc1	-3%	-11%	15µM*	3%	?	-13%
COC(=O)C1CSC(C(=O)OC)N1C(=O)CN1CC(C)OC(C)C1 (centres undefined)	4%	6%	5%	17%	-5%	7%
CCOc1ccc(C(=O)NC(C(=O)N2CCC2)C(C)C)cc1 (centres undefined)	-2%	-4%	-29%	-6%	-22%	-4%
SMILES	HepG2 viability	HT1080 IDH1KD tx	TDP1 cell noCPT	HT1080-NT tox	DT40 TDP1 CPT	TGFb SMAD3 inh
COCC(=O)N1CCC2(CCCN(c3ccccn3)C2)CC1	·	·	-9%	·	?	·
CS(=O)(=O)c1ccc(-c2cnc3c(NC=O)cc(-c4ccsc4)cn23)cc1	-12%	-2%	18µM*	2%	23µM*	-2%
Cc1cc2c(cc1S(=O)(=O)NCc1ccccc1)OCC(=O)N2	1%	0%	-4%	0%	5%	7%
COc1ccc(Cc2c(-c3ccccc3)nc3c4ccccc4ccn23)c(C)c1	-24%	?	15µM*	-25%	?	?
CN(CC(=O)Nc1cc(S(=O)(=O)N2CCCC2)ccc1Cl)Cc1cccs1	-28%	-4%	16µM*	-12%	?	?
CCCN(CCC)C(=O)c1cc2c(=O)n3cccc(C)c3nc2n1C	-25%	·	23µM*	·	16µM*	-20%
Cn1c(=O)c2c(nc(CN3CCN(c4ccccc4F)CC3)n2Cc2ccc(F)cc2)n(C)c1=O	-30%	·	10µM*	·	10µM*	-19%
COc1ccc(/C=N/NC(=O)c2[nH]c3ccc(Br)cc3c2-c2ccccc2)cc1	-35%	0.0052µM*	0.92µM*	0.037µM*	0.82µM*	?
Cc1cc(C(=O)NC2CCCN(Cc3ccccc3F)C2)no1 (centres undefined)	-9%	10%	-28%	4%	-20%	-23%
COc1ccc(C(=O)C2CCCN(Cc3cccn3-c3cccnc3)C2)cc1OC (centres undefined)	-9%	1%	15µM*	3%	16µM*	0%
Cc1nnc(NC(=O)c2oc3c(ccc4ccccc43)c2C)s1	-25%	?	?	-11%	?	-1%
O=C(NCCOc1ccccc1)C1Nc2ccc(C(F)(F)F)cc2C2c3ccccc3CC12 (centres undefined)	16µM*	?	?	?	?	?
CC(=O)N(C)c1ccc(N=C2C(=O)Nc3ccccc32)cc1	-1%	0%	7%	13%	-20%	0%
COc1cc(N(C)C)c(OC)cc1/C=C1\C=Cc2ccccc21	-24%	·	13µM*	·	?	-26%

Source: PubChem BioAssay (National Center for Advancing Translational Sciences (NCATS))
